Source: PubChem BioAssay (National Center for Advancing Translational Sciences (NCATS))
Hits are enriched below; roughly 3.6% of the tested compounds scored in any of these assays.
ClpP mod: qHTS Assay for Activators of ClpP; ATP-dependent Clp protease proteolytic subunit (Bacillus subtilis (strain 168)), P80244; Potency, µM (series often up to 57.5 µM); purified B. subtilis ClpP, FRET peptide cleavage, 20 min; AID 651965, 2013; hit rate 1.9% among 340,000; active = well fitted falling curve with a large enough effect; inconclusive = small, poorly fitted or top-dose-only effect; inactive = no such curve, though single readings can be large or run the other way; also: the source files actives as falling curves though it sought activators and does not explain the sign; nearly all actives have a fitted effect of over 65% in size
Target sequence (P80244 whole entry, looked up): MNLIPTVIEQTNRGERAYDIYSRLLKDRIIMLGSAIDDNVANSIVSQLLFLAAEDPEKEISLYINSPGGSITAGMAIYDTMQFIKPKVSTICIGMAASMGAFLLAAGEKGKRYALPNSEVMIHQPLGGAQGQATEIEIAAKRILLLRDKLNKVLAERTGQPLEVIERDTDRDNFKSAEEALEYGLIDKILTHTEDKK
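Buffer: 100 mM Tris/HCl pH8, 100 mM KCl, 0.05% low protease BSA, 2.5% glycerol, 0.01% Tween-20. ClpP 10 microg/mL final; 20 min RT; delta FRET normalized to ADEP and DMSO controls.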
aSyn yeast inh: alpha-synuclein toxicity inhibition in yeast; Potency, µM (doses to about 46.1 µM), actives largely listed as activators; hit rate 0.14% among 370,000; AID 652106; Yeast expressing alpha-synuclein, growth rescue, BacTiter-Glo, 24 h; also: nearly all actives have a fitted effect of over 65% in size
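Readout is rescue of growth in alpha-synuclein-expressing yeast, so inhibitors of toxicity appear as activators. Growth after 24 hr at 30 deg C in galactose medium is quantified by luminescence.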
TDP-43 yeast inh: TDP-43 toxicity inhibition in yeast; hit rate 1.8% among 410,000; TDP-43 expressing yeast growth rescue, BacTiter-Glo, 24 h; AID 652104; Potency, µM (highest dose often 46.1 µM), most hits filed as activators; also: nearly all actives have a fitted effect of over 50% in size
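Cell-based yeast growth screen: TDP-43 expression induced in galactose, inoculum OD600=0.02 after raffinose pregrowth to mid-log. Read-out BacTiter-Glo luminescence at 24 hr, 30 deg C; inhibition of toxicity seen as signal increase.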
FUS suppressor: rescues growth of FUS-expressing yeast; hit rate 0.24% among 390,000; S. cerevisiae FUS-expressing, growth rescue, OD600, 24 h; Potency, µM (titrated, usually from 76.6 µM), usual class: activators; AID 1347120; also: nearly all actives have a fitted effect of over 55% in size
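Restored growth of FUS-toxic S. cerevisiae, read as 600 nm absorbance after 24 h at 30C in galactose medium (starting OD 0.005). Controls CP55940 and DMSO.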
Abeta rescue: restores growth of yeast expressing A-beta42 peptide; yeast expressing A-beta42, growth rescue, OD600, 48 h; response scale: 0% DMSO, 100% iron-clioquinol control; Potency, µM (series often up to 46.1 µM), most hits filed as activators; hit rate 0.063% among 410,000; AID 1347071; also: nearly all actives have a fitted effect of over 55% in size
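Yeast A-beta toxicity model in growth medium with pinned compounds, 48 h at 30 C; growth read as absorbance at 600 nm. Normalized to FeCl3/clioquinol equimolar mix (positive) and DMSO (negative).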
Mm-Cpn inhibitor: inhibitors of Methanococcus maripaludis chaperonin TRiC (MmCpn) | Potency, µM (top dose mostly 76.9 µM), usual class: inhibitors | hit rate 0.031% among 330,000 | purified Mm-Cpn ATPase, ADP Transcreener TR-FRET | AID 504842; also: nearly all actives have a fitted effect of over 80% in size
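Purified archaeal chaperonin (25 nM final) was preincubated with compound for 10 min at 37°C, then ATP (10 uM final) was added for 30 min at 37°C in Tris pH 7.4/KCl/MgCl2/DTT buffer. ADP was quantified by HTRF Transcreener TR-FRET.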
Each line names hits and unclear results; the compound was inactive in the other large screens; ! = not active in a repeat. Unless noted, calls follow the shape of the dose curve; as a rule, active = well fitted curve in the direction sought with a large enough effect; inconclusive = small, poorly fitted or top-dose-only effect, or another doubt; inactive = no such curve, though single readings can be large; an effect the other way counts as inactive or inconclusive.

Cc1ccc([N+](=O)[O-])cc1-c1[nH]c(-c2ccc(O)c(O)c2)nc1-c1ccccc1	FUS suppressor 20µM
CCOc1ccc2[nH]c(=O)c(CN(CCO)C(=O)c3ccc(OC)c(OC)c3)cc2c1	ClpP mod 28µM
COc1cc(-c2nc(Cn3nnc(C(=O)Nc4ccccc4)c3C)c(C)o2)cc(OC)c1OC	ClpP mod 28µM (no result: aSyn yeast inh, Mm-Cpn inhibitor)
Cc1ccc(COC(=O)c2ccc(-c3nnn(Cc4ccc(C)cc4)n3)cc2)cc1	none (no result: Mm-Cpn inhibitor)
CC(C)(C)C1CCc2c(sc(NC(=O)C3c4ccccc4Oc4ccccc43)c2C(N)=O)C1 (stereo not given)	ClpP mod inconclusive (no result: aSyn yeast inh, Mm-Cpn inhibitor)
O=C(CN1C(=O)COc2ccc(S(=O)(=O)NC3CCCC3)cc21)NCc1ccc(Cl)cc1	none (no result: aSyn yeast inh, Mm-Cpn inhibitor)
CCc1c(C)c2ccc3c(c2oc1=O)CN(Cc1ccccc1)CO3	aSyn yeast inh 4.5µM (no result: Mm-Cpn inhibitor)
N#CCCn1cc(CNCc2cccnc2)c(-c2ccccc2)n1	ClpP mod inconclusive (no result: TDP-43 yeast inh, FUS suppressor, Abeta rescue, Mm-Cpn inhibitor)
Cc1cc(Nc2nc(Cl)c(Cl)cc2Cl)n(-c2ccccc2)n1	TDP-43 yeast inh 17.8µM (no result: FUS suppressor)
CC(=O)N1N=C(c2cccc([N+](=O)[O-])c2)OC1c1ccccc1Cl (stereo not given)	TDP-43 yeast inh 22µM
CCCCN(CCCC)c1ncnc2c1cnn2-c1cccc(C)c1	none (no result: aSyn yeast inh, Mm-Cpn inhibitor)
COc1ccc(/C=C2\SC(=O)NC2=S)cc1OC	TDP-43 yeast inh 8.91µM
CC(=O)N1c2ccccc2C(=O)C1N1CCN(c2cccc(C)c2C)CC1 (stereo not given)	none (no result: aSyn yeast inh, Mm-Cpn inhibitor)
Oc1ccccc1C=NNC(=S)Nc1ccc(F)cc1	aSyn yeast inh 22µM, TDP-43 yeast inh inconclusive (no result: ClpP mod, Mm-Cpn inhibitor)
Cc1ccccc1Nc1nnc(SCC(=O)Nc2ccccc2[N+](=O)[O-])s1	ClpP mod 31.6µM, TDP-43 yeast inh 15.8µM
Cc1oc(-c2cccc(Cl)c2)nc1CSc1nc2ncccc2[nH]1	TDP-43 yeast inh inconclusive (no result: aSyn yeast inh, Mm-Cpn inhibitor)
CCN(CC)S(=O)(=O)c1ccc(C(=O)NCCSc2c(-c3ccc(OC)cc3)[nH]c3ccccc23)cc1	none (no result: aSyn yeast inh, Mm-Cpn inhibitor)
COC(=O)[C@@]12CCCN1[C@H](c1ccc(-c3ccc(OC)cc3)c(OC)c1)[C@@H]1C(=O)N(C)C(=O)[C@@H]12	TDP-43 yeast inh inconclusive, FUS suppressor inconclusive
O=C(CC(=O)Nc1ccccn1)Nc1ccccn1	none
COc1ccc(CNC(=O)c2c(O)c3cc(OC)c(OC)cc3[nH]c2=O)cc1OC	ClpP mod 7.9µM
O=C(Nc1ccccc1)N1CCCN(c2ccc(C(F)(F)F)cc2[N+](=O)[O-])CC1	TDP-43 yeast inh 17.8µM (no result: ClpP mod)
CC(=O)c1cccc(Nc2nc(-c3cccc(C)c3)nc3ccccc23)c1	TDP-43 yeast inh 16µM, FUS suppressor inconclusive (no result: aSyn yeast inh, Mm-Cpn inhibitor)
COc1cc(N(C)C)ccc1/C=C/c1ccnc2ccccc12	none (no result: TDP-43 yeast inh, FUS suppressor, Abeta rescue, Mm-Cpn inhibitor)
COCCn1c(-c2ccc(-c3ccccc3Cl)o2)nc2c1c(=O)[nH]c(=O)n2CC(C)C	ClpP mod 4µM
O=C(NNc1ccccc1C(F)(F)F)c1sccc1Cl	none (no result: TDP-43 yeast inh, FUS suppressor, Abeta rescue, Mm-Cpn inhibitor)
CCOC(=O)c1[nH]c2ccc(OC)cc2c1NC(=O)c1cccc(OC)c1	TDP-43 yeast inh inconclusive
Cc1ccc(NC(=O)c2cnn3c2NC(=C2CC2)C=C3C(F)F)cc1	none (no result: TDP-43 yeast inh, FUS suppressor, Abeta rescue, Mm-Cpn inhibitor)
Cc1ccc2ncc(C(=O)NCCc3ccc(S(N)(=O)=O)cc3)c(=O)n2c1	none (no result: aSyn yeast inh, Mm-Cpn inhibitor)
CCN1C(=O)[C@H]2[C@@H](c3ccc(-c4ccccc4)cc3)N3CCCC[C@@]3(C(=O)OC)[C@H]2C1=O	TDP-43 yeast inh 35.5µM, FUS suppressor inconclusive
CCC1CCCCN1C(=O)COc1ccc2c3c(c(=O)oc2c1)CCC3 (stereo not given)	ClpP mod 28µM, TDP-43 yeast inh inconclusive
COc1ccc2[nH]c(C(=O)O)c(CCC(=O)O)c2c1	ClpP mod 20µM
COc1ccc(-n2nc(C(=O)NCCc3ccc(OC)c(OC)c3)c3c4ccccc4n(C)c3c2=O)cc1Cl	ClpP mod inconclusive (no result: aSyn yeast inh, Mm-Cpn inhibitor)
CCOC(=O)C1CCN(S(=O)(=O)c2ccc(Br)c(OCC)c2)CC1	FUS suppressor 5.62µM
COCCn1c(SCc2cccc([N+](=O)[O-])c2)nc2ccccc2c1=O	TDP-43 yeast inh 18µM
CCC(C)n1c(=N)c(C(=O)NCc2ccco2)cc2c(=O)n3cc(C)ccc3nc21 (stereo not given)	none (no result: aSyn yeast inh, Mm-Cpn inhibitor)
COc1ccccc1C(=O)N1CCN(c2ccc(N3CCOCC3)nn2)CC1	ClpP mod inconclusive, TDP-43 yeast inh inconclusive
COc1cc2nc(NC3CCN(C)CC3)nc(NC3CCN(C)CC3)c2cc1OC	none (no result: TDP-43 yeast inh, FUS suppressor, Abeta rescue, Mm-Cpn inhibitor)
Cc1cc(C)c(NC(=O)CNC(=O)COC(=O)Cc2cccs2)c(C)c1	TDP-43 yeast inh 11µM
O=C(NCc1cccc(Cl)c1)c1ccc2c(Cl)c3c(nc2c1)CCCC3	TDP-43 yeast inh 11µM (no result: aSyn yeast inh, Mm-Cpn inhibitor)
Cc1nc2ccc(S(=O)(=O)CCC(=O)Nc3ccc(Cl)cc3)cc2s1	none (no result: aSyn yeast inh, Mm-Cpn inhibitor)
CCC(C)NC(=O)Cn1c(=O)n(CCCC(=O)NCc2ccc(C)cc2)c(=O)c2ccccc21 (stereo not given)	none (no result: aSyn yeast inh, Mm-Cpn inhibitor)
O=C(Nc1cccc(-c2nc3cccnc3s2)c1)c1cccc(Br)c1	ClpP mod inconclusive, TDP-43 yeast inh 6.3µM (no result: aSyn yeast inh, Mm-Cpn inhibitor)
CCOC(=O)N1CCN(c2c(-c3ccc(C(C)C)cc3)c(=O)c2=O)CC1	TDP-43 yeast inh 20µM
COc1ccc(N2CC(NC(=O)c3cccs3)CC2=O)cc1OC (stereo not given)	none (no result: aSyn yeast inh, Mm-Cpn inhibitor)
